Test results taken from PubChem BioAssay (NCATS).
Several values for one entry are separate records, joined by “and”; a condition that tells them apart may be missing. Equal values may be shown once. Results filed as inconclusive are left out. Activity calls are given as the source filed them. Calls come from the whole dose curve; as a rule, active = well fitted curve in the direction sought with a large enough effect; inconclusive = small, poorly fitted or top-dose-only effect, or another doubt; inactive = no such curve, though single readings can be large; an effect the other way counts as inactive or inconclusive.

Legend:
[1] = Validation qHTS assay for inhibitors of Activation Induced Cytidine Deaminase (AID): UDG Counterscreen signal (AID 1347427); note: 0% is about no effect
Procedure, shortened: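 Fluorescence at 560 nm excitation, 665 nm emission reports UDG signal after 250 mM NaOH (2x) addition and 30 min. Enzymes (AID 1 uM, UDG 2 U/mL, at 4/3x) preincubated 10 min with compound, then 4 h with 4x 250 nM DJC20/DJC23 substrate at room temperature.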

[2] = molecular target: Single-stranded DNA cytosine deaminase (Homo sapiens) (UniProt Q9GZX7); assay: Validation qHTS assay for inhibitors of Activation Induced Cytidine Deaminase (AID): AID signal (AID 1347429); note: potency is the fitted concentration of half-maximal effect
Sequence of Single-stranded DNA cytosine deaminase (Homo sapiens) (Q9GZX7 whole entry, looked up): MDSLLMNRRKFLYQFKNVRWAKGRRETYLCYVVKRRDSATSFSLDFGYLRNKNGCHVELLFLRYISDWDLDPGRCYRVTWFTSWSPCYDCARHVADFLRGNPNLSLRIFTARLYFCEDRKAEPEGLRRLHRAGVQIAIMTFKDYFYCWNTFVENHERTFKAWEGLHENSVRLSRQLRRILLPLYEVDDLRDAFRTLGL
Procedure, shortened: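 AID+UDG coupled FRET deamination; cpds up to 114 uM final; DJC20/DJC23 substrate, 4 hr RT; NaOH stop, 30 min RT; read Ex 540/Em 590.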

[3] = Primary qHTS for inhibitors of La Crosse Virus (LACV) - induced cell death in SH-SY5Y cells (AID 1508616);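 note: top concentration of the series differs between compounds; 0% = infected DMSO wells and 100% = uninfected DMSO wells; higher means more rescue of cells from virus-induced death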
Procedure, shortened: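 Cytopathicity rescue screen: compounds pinned onto SH-SY5Y cells, which are then infected with LACV (MOI 0.01) and held 6 days at 37C. Percent activity is scaled between infected DMSO control and uninfected DMSO control.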

[4] = Counterscreen qHTS for small molecule stabilizers of the endoplasmic reticulum resident proteome: GLuc-NoTag assay (AID 1508627);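 note: series mostly up to about 76 µM; 0% = thapsigargin alone and -100% = DMSO vehicle control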
Procedure, shortened: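 Secreted GLuc lacking the SERCaMP modification is measured in SH-SY5Y cells exposed to compound for 19 h and then to thapsigargin (100 nM, 4 h) to deplete ER calcium; hits retested at 11 concentrations, up to 76.6 uM.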

[5] = Primary qHTS for small molecule stabilizers of the endoplasmic reticulum resident proteome: Secreted ER Calcium Modulated Protein (SERCaMP) assay (AID 1508630); note: % is set by controls: 0 for no effect and ±100 for the full control effect
Procedure, shortened: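 The SH-SY5Y reporter protocol was run at 3 concentrations up to 38.3 uM (primary) or 11 concentrations (follow-up): 16 h compound, 100 nM thapsigargin for 4 h, then extracellular luciferase luminescence.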

[6] = molecular target: Calcium and integrin-binding protein 1 (Homo sapiens) (UniProt Q99828); assay: Validation qHTS for Identification of Calcium Integrin Binding protein 1 (CIB1) Competitor (AID 1508618); note: potency is the fitted concentration of half-maximal effect
Sequence of Calcium and integrin-binding protein 1 (Homo sapiens) (Q99828 whole entry, looked up): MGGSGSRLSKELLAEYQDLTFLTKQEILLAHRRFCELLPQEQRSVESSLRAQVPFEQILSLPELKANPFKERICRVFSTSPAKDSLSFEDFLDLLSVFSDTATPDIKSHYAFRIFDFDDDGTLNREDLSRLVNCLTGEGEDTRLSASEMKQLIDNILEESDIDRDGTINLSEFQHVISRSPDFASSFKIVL
Procedure, shortened: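 Fluorescence polarization with 1 uM CIB1-GST and 100 nM FITC-alphaIIb peptide in HEPES pH 7.4, NaCl, 5 mM CaCl2, Tween20. Compounds at up to 114 uM final, preincubated with protein 15 min; read after 15 min more at RT.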

[7] = molecular target: Calcium and integrin-binding protein 1 (Homo sapiens) (UniProt Q99828); assay: Primary qHTS for Identification of Calcium Integrin Binding Protein 1 (CIB1) Competitor (AID 1508620);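 note: GST tagged CIB1 binding a fluorescein labelled alphaIIb integrin peptide tracer; top concentration of the series differs between compounds; % is set by controls: 0 for no effect and ±100 for the full control effect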
Procedure, shortened: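 Fluorescence polarization competition: CIB1-GST (1 uM final) preincubated with compound 15 min at room temperature, then FITC-labeled alphaIIb peptide (100 nM final) added for another 15 min. Polarization read at Ex 480/Em 540.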

[8] = molecular target: Calcium and integrin-binding protein 1 (Homo sapiens) (UniProt Q99828); assay: Confirmatory qHTS for Identification of Calcium Integrin Binding Protein 1 (CIB1) Competitor (AID 1508617); note: nearly all actives have a fitted effect of over 65% in size; note: potency is the fitted concentration of half-maximal effect
Procedure, shortened: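 FP competition: CIB1-GST (1 uM final) in 5 mM HEPES pH 7.4, 125 mM NaCl, 5 mM CaCl2, 0.01% Tween20 preincubated 15 min RT with compounds (up to 114 uM), then FITC-alphaIIb peptide (100 nM), 15 min RT; Ex 480/Em 540.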

[9] = Cell Viability qHTS for small molecule stabilizers of the endoplasmic reticulum resident proteome (AID 1508629); conditions: cell viability counter-screen, 100 nM thapsigargin for final 4 h;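 note: human SH-SY5Y neuroblastoma cells carrying the GLuc-SERCaMP reporter; compound exposure about 46 h in total before the viability read; % is set by controls: 0 for no effect and ±100 for the full control effect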
[10] = Confirmatory qHTS for small molecule stabilizers of the endoplasmic reticulum resident proteome: Secreted ER Calcium Modulated Protein (SERCaMP) assay (AID 1508628); note: series mostly up to about 76 µM; % is set by controls: 0 for no effect and ±100 for the full control effect; nearly all actives have a fitted effect of over 40% in size
Procedure, shortened: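 GLuc-SERCaMP-expressing SH-SY5Y cells, pretreated 16 h with compound, are challenged with thapsigargin to empty ER calcium stores; after 4 h, coelenterazine is added directly to the medium and luminescence is imaged.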

Cc1ccc(N(CC2=NCCN2)c2cccc(O)c2)cc1
inactive: outcome [1] | Potency [2] | outcome [3] | Potency [4] | Potency [5]

NS(=O)(=O)c1cc2c(cc1Cl)NC=NS2(=O)=O
inactive: outcome [1] | Potency [2] | outcome [3] | Potency [6] | outcome [7] | Potency [5]

Cc1cccc(-c2[nH]c(C(C)(C)C)nc2-c2ccc3nccnc3c2)n1
inactive: outcome [1] | Potency [2] | outcome [3] | Potency [6] | Potency [5]

COc1ccc2nc(S(=O)Cc3ncc(C)c(OC)c3C)[nH]c2c1 (configuration not stated)
active: Potency [8] 39.8 µM
inactive: outcome [3] | outcome [7] | Potency [4] | max response [9] -2.62% | Potency [5]

C#Cc1cccc(Nc2ncnc3cc(OCCOC)c(OCCOC)cc23)c1
inactive: outcome [3] | outcome [7] | Potency [5]

CS(=O)(=O)c1cccc(CNc2nc(Nc3ccc4c(c3)CCC(=O)N4)ncc2C(F)(F)F)c1
inactive: Potency [6] | outcome [7]

Cn1cnc2c(F)c(Nc3ccc(Br)cc3Cl)c(C(=O)NOCCO)cc21
inactive: outcome [3] | outcome [7] | Potency [5]

CC(C[N+](C)(C)C)OC(N)=O (configuration not stated)
inactive: outcome [1] | Potency [2] | outcome [3] | Potency [6] | outcome [7] | Potency [5]

CNC[C@H](O)c1cccc(O)c1
inactive: outcome [1] | Potency [2] | outcome [3] | outcome [7]

NNCCc1ccccc1
inactive: Potency [2] | outcome [3] | Potency [6] | outcome [7] | Potency [5]

Cc1[nH]c(=O)c(C#N)cc1-c1ccncc1
inactive: outcome [1] | Potency [2] | outcome [3] | Potency [6] | Potency [5]

CCCc1nn(C)c2c(=O)[nH]c(-c3cc(S(=O)(=O)N4CCN(C)CC4)ccc3OCC)nc12
inactive: outcome [3] | Potency [6] | outcome [7] | Potency [5]

c1ccc([C@H]2CN3CCSC3=N2)cc1
inactive: outcome [1] | Potency [2] | outcome [3] | Potency [6] | Potency [5]

CC(C)(Sc1ccc(CCN(CCCCC2CCCCC2)C(=O)NC2CCCCC2)cc1)C(=O)O
inactive: outcome [1] | outcome [3] | Potency [4] | Potency [5]
active: Potency [2] 79.4 µM

Cc1oncc1C(=O)Nc1ccc(C(F)(F)F)cc1
inactive: outcome [1] | Potency [2] | outcome [3] | Potency [6] | outcome [7] | Potency [5]

N=c1nc(N2CCCCC2)cc(N)n1O
inactive: outcome [1] | Potency [2] | outcome [3] | Potency [5]

CCc1cncnc1N1CCN(Cc2nc3ccc(C(F)(F)F)cc3[nH]2)CC1
inactive: Potency [6] | outcome [7]

Clc1ccc(Nc2nnc(Cc3ccncc3)c3ccccc23)cc1
inactive: outcome [3] | outcome [7]

Cc1c(C)c2c(c(C)c1O)CCC(C)(COc1ccc(CC3SC(=O)NC3=O)cc1)O2 (configuration not stated)
inactive: outcome [3] | outcome [7]

N[C@@H]1CONC1=O
inactive: outcome [1] | Potency [2] | outcome [3] | Potency [6] | Potency [5]

CCN(CC)CCCC(C)Nc1ccnc2cc(Cl)ccc12 (configuration not stated)
inactive: outcome [1] | Potency [2] | outcome [3] | Potency [4] | Potency [10] | max response [9] -9.95%

CN1CCN(CCCN2c3ccccc3Sc3ccc(C(F)(F)F)cc32)CC1
inactive: outcome [1] | Potency [2] | outcome [3] | Potency [5]

O=C1CCCC2=C1C(c1[nH]ncc1Cl)N=C(Nc1nc3ccccc3o1)N2 (configuration not stated)
inactive: Potency [8] | Potency [5]

C[C@]12CCC(=O)C=C1CC[C@@H]1[C@@H]2[C@@H](O)C[C@@]2(C)[C@H]1CC[C@]2(O)C(=O)CO
inactive: outcome [3] | Potency [5]

CC(c1cc2ccccc2s1)N(O)C(N)=O (configuration not stated)
inactive: outcome [3] | outcome [7] | Potency [5]

Cc1ccc(-n2nc(C(C)(C)C)cc2NC(=O)Nc2ccc(OCCN3CCOCC3)c3ccccc23)cc1
inactive: outcome [3] | outcome [7] | Potency [5]

Cc1cc2c(C(C)C)c(O)c(O)c(C=O)c2c(O)c1-c1c(C)cc2c(C(C)C)c(O)c(O)c(C=O)c2c1O
active: Potency [8] 3.16 µM and 28.2 µM | Potency [6] 22.4 µM
inactive: outcome [1] | outcome [3] | Potency [5]

CCC(C)n1ncn(-c2ccc(N3CCN(c4ccc(OC[C@H]5CO[C@](Cn6cncn6)(c6ccc(Cl)cc6Cl)O5)cc4)CC3)cc2)c1=O (some centres not stated)
inactive: outcome [3] | outcome [7]

Cc1cnc(NC(=O)C2=C(O)c3ccccc3S(=O)(=O)N2C)s1
inactive: outcome [3] | Potency [5]

O=C(O)CCc1ccc(NCc2cccc(Oc3ccccc3)c2)cc1
inactive: Potency [6]

COc1ccc(-c2ccc3c(N4CCOCC4)nc(N4C[C@@H](C)O[C@@H](C)C4)nc3n2)cc1CO
inactive: max response [9] -27.3%

c1ccc(-c2nn3c(c2-c2ccnc4cc(OCCN5CCOCC5)ccc24)CCC3)nc1
inactive: outcome [7] | Potency [5]

COc1nc(-c2ccc3c(c2)OCO3)n(-c2ccc(NC(=O)CSc3ccccc3)cc2)n1
inactive: outcome [7] | Potency [5]

CCOc1cc(N2CCC(O)CC2)ccc1Nc1ncc2c(n1)N(C)c1ccccc1C(=O)N2C
inactive: outcome [7] | Potency [5]

CC[C@@H](C)[C@H](NC(=O)[C@H](CC1CCCCC1)NC(=O)c1ccno1)C(=O)N1CCC2(CCc3ccccc32)CC1
inactive: outcome [7] | Potency [5]

O=C1[C@H](Cc2ccc(O)cc2)N2C(=O)CCN(C(=O)NCc3ccccc3)[C@H]2CN1Cc1cccc2ccccc12
inactive: outcome [7] | Potency [5]

CCCS(=O)(=O)Nc1ccc(F)c(C(=O)c2c[nH]c3ncc(Cl)cc23)c1F
inactive: outcome [7] | Potency [5]

OC[C@H](Cc1ccccc1)Nc1nc(Oc2ccc3c(c2)CCC3)nc2c1ncn2Cc1ccc(-c2ccccc2)cc1
inactive: outcome [7] | Potency [5]

COc1ccc2c3n(c(=NC(=O)c4cccnc4)nc2c1OC)CCN3
inactive: outcome [7] | Potency [5]

Cc1cc(-c2ccc(CC(=O)Nc3ccc(-c4cccnc4)cc3)cc2)ccn1
inactive: outcome [7] | Potency [5]

O=C(O)[C@@H](c1ccc(OCc2ccc3ccccc3n2)cc1)C1CCCC1
inactive: outcome [7] | Potency [5]

S=C(NCc1ccc2c(c1)OCO2)N1CCN(c2ncnc3c2oc2ccccc23)CC1
inactive: outcome [7] | Potency [5]

C[C@@H]1CN(Cc2ccc(F)cc2)[C@@H](C)CN1C(=O)c1cc2c(C(=O)C(=O)N(C)C)cn(C)c2cc1Cl
inactive: outcome [7] | Potency [5]

CN[C@@H](C)C(=O)N[C@H]1CCCC[C@H]2CC[C@@H](C(=O)N[C@@H](c3ccccc3)c3cn(CCCCc4ccc(CCCCn5cc([C@@H](NC(=O)[C@@H]6CC[C@@H]7CCCC[C@H](NC(=O)[C@H](C)NC)C(=O)N76)c6ccccc6)nn5)cc4)nn3)N2C1=O
inactive: outcome [7] | Potency [5]
